Structures are written as SMILES. In all, about 340,000 compounds went through this assay and about 3,300 (0.97%) were called active. Inconclusive results (about 9%) are left out. The call rests on the fitted dose curve; in most records, active means well fitted inhibition curve with a large enough effect; inconclusive means small, poorly fitted or top-dose-only effect, or effect the other way; inactive means flat fitted curve, though single readings scatter. The list shows a part of the results.
Potency means the concentration at half of the fitted maximal effect.

The nature of the assay: qHTS Assay for Modulators of miRNAs and/or Inhibitors of miR-21. Further: nearly all actives have a fitted effect of over 55% in size. As to conditions: HeLa miR-21-FLuc reporter, luciferase luminescence, 48 h; actives lower the signal. The method, boiled down: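 Using DMEM plus 10% FBS, HeLa miR-21-FLuc cells are incubated with test compounds (final up to about 40uM) for 48 hours; firefly luciferase signal is then imaged following reagent-mediated lysis.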
For `CCn1c(C)nc2cc(C(=O)NNC(=S)Nc3ccc(F)cc3)ccc21`, the Potency is 8.26 µM (active).
The figure for `Clc1ccc(OCCSc2ncccn2)cc1` is 3.69 µM (active); for `O=C(NC(=S)Nc1ccc(Cl)cc1)c1ccccc1` it is 4.65 µM (active); for `CC(=O)Nc1ccc(-c2csc(NCc3ccco3)n2)cc1` it is 4.14 µM (active).
The figure for `COC(=O)c1ccc(COc2ccc(C(C)(C)C)cc2)o1` is 10.4 µM (active); for `COc1ccc(NC(=O)CSc2nnc(NC(=O)Nc3ccc(OC)cc3)s2)cc1` it is 0.826 µM (active).
Regarding `NC(=O)Nc1ccccc1C(=O)NCCc1ccccc1`, the Potency was 5.85 µM (active).
Next, `O=C(COc1ccc2c(c1)CCC2)N1CCc2ccccc21`: 3.29 µM (active); `COc1cccc(/C=N/n2c(=O)[nH]c3ccccc32)c1OC`: 8.26 µM (active); `C(=N\N=C\c1cccs1)/c1cccs1`: 5.21 µM (active).
The figure for `CCc1ccc(CNc2ccc3c(c2)ncn3CC)cc1` is 5.21 µM (active); for `CCn1cnc2cc(NCc3ccc(C)cc3)ccc21` it is 5.21 µM (active); for `Cc1c(Cl)cccc1NC(=O)c1noc2c1CCCC2` it is 7.36 µM (active).
With `Clc1ccc(-c2cn3nc4c(nc3n2)CCCC4)cc1`, the Potency is 0.117 µM (active).
With `C/C(=N\Nc1ccc(Cl)c(C(=O)O)c1)c1cccc([N+](=O)[O-])c1`, the Potency is 13.1 µM (active).
Next, `Fc1cccc(/C=N/Nc2ncnc3nc[nH]c23)c1`: 1.65 µM (active).
Next, `CC(=O)c1ccc(Oc2ncnc3c2oc2ccccc23)cc1`: 0.927 µM (active).
Next, `C/C(=N\Nc1cccc(C(=O)O)c1)c1ccc(Cl)s1`: 6.56 µM (active); `COc1ccc(-c2nc3c(Br)c(N)c(Br)cc3o2)cc1`: 2.07 µM (active).
For the molecule `c1ccc(CCSc2nccn2-c2ccccc2)cc1`, the Potency was 1.85 µM (active).
Next, `CC(/C=N/NC(=O)Cc1cccs1)=C\c1ccccc1`: 6.56 µM (active); `Cc1nc2cc(NC(=O)Nc3cccc4ccccc34)ccc2n1C`: 2.93 µM (active); `CCOC(=O)C1CCCN(c2ncnc3c2oc2ccccc23)C1` (stereo unspecified): 16.5 µM (active).
The figure for `COc1ccc(-c2cc3ccc(O)cc3oc2=O)cc1OC` is 18.5 µM (active).
As to `CCOc1cc(-c2nc3ccccc3s2)ccc1O`, the Potency is 9.27 µM (active).
As for `COc1ccc2cc3cc(C(=O)N4CCCCCC4)oc3nc2c1`, the Potency is 0.414 µM (active).
The figure for `O=C(NCc1csc(-c2cccs2)n1)C1CCCCC1` is 5.21 µM (active).
The figure for `O=C(Nc1ccc2oc(-c3cccnc3)nc2c1)c1ccco1` is 11.7 µM (active).
Next, `Brc1ccc(-c2cn3cc(Cc4ccccc4)sc3n2)cc1`: 0.329 µM (active).
For the molecule `COc1cc(/C=N/OCC(=O)Nc2cc(C)cc(C)c2)ccc1OCc1ccc(Cl)cc1`, the Potency is 2.93 µM (active).
As to `Cc1cccc(NC(=O)C(=O)NCCCc2ccccc2)c1`, the Potency is 16.5 µM (active).
Consider `O=C(c1ccc(-c2ccc([N+](=O)[O-])cc2)o1)N1CCCCC1`, for which the Potency is 1.85 µM (active).
Next, `Cc1ccc2c(C)c(C(=O)N3CCCC(C(N)=O)C3)oc2c1C` (stereo unspecified): 13.1 µM (active); `O=C(COc1ccccc1[N+](=O)[O-])Nc1ccc2c(c1)OCO2`: 3.29 µM (active).
As to `O=C(Nc1ccccc1)c1ccc(-c2ccccc2Cl)o1`, the Potency is 3.69 µM (active).
As to `COc1ccc2nc(SCc3ccccc3)nc(C)c2c1`, the Potency is 1.17 µM (active).
The figure for `Cc1ccc(Cn2cnc3nc4c(cc3c2=O)CC(C)CC4)cc1` (stereo unspecified) is 4.65 µM (active); for `CCc1ccc2oc(-c3cc(N=Cc4cccc(OC)c4O)ccc3O)nc2c1` it is 0.656 µM (active).
Next, `O=c1c(-c2ccccc2)coc2cc(O)ccc12`: 1.85 µM (active).
As to `O=C(Nc1ccc2c(c1)OCO2)c1n[nH]c(=O)c2ccccc12`, the Potency was 5.85 µM (active).
`COc1cc(/C=N/Nc2nc3ccccc3s2)ccc1O`: the Potency is 2.93 µM (active).
The figure for `COc1ccc(-c2nc3c4ccccc4[nH]c(=O)n3n2)cc1` is 3.69 µM (active); for `COc1n[nH]c(C(=O)Nc2nc3ccccc3s2)c1[N+](=O)[O-]` it is 6.56 µM (active); for `Cc1ccc(-c2nc(C#N)c(NCC3CCCO3)o2)cc1` (stereo unspecified) it is 13.1 µM (active).
Consider `Fc1ccccc1-c1nc(-c2ccccc2)no1`, for which the Potency is 1.17 µM (active).
Take `Cn1c(C(=O)N2CCc3ccccc3C2)cc2oc3ccccc3c21`: the Potency is 10.4 µM (active).
In the case of `CCCNC(=O)c1cc(-c2ccco2)on1`, the Potency was 3.69 µM (active).
`CCCCCCSc1nc(N)c2c3c(sc2n1)CCCC3C` (stereo unspecified): the Potency is 14.7 µM (active).
The figure for `O=C(c1ccncc1)N1N=C(c2ccc(Cl)cc2)CC1c1ccccc1O` (stereo unspecified) is 6.56 µM (active).
Next, `O=C(NC(=S)NC1CCCCCC1)c1cncc(Br)c1`: 9.27 µM (active); `O=C(NCCc1c[nH]c2ccccc12)c1cnc2sccn2c1=O`: 3.29 µM (active).
Consider `Cc1ccsc1C(=O)Nc1ccc(OCc2ccccc2)cc1`, for which the Potency is 1.65 µM (active).
The figure for `CCc1ccc2nc3n[nH]c(N)c3cc2c1` is 2.33 µM (active); for `Cc1cc(N2CCOCC2)nc(SCC(=O)c2ccccc2)n1` it is 13.1 µM (active).
As for `CC(=O)Nc1cc2nn(-c3ccccc3)nc2cc1Cl`, the Potency was 0.464 µM (active).
For the molecule `COc1ccc(NC(=S)Nc2ccccn2)cc1`, the Potency was 2.93 µM (active).
Turning to `Clc1c(-c2ccccc2)nc2ccccn12`, the Potency was 5.21 µM (active).
On to `Cc1ccc(NC(=S)c2ccccc2)cc1`, for which the Potency is 4.14 µM (active).
The figure for `CCN(CC)C(=O)c1sc2nc(-c3ccccc3)ccc2c1N` is 1.47 µM (active); for `Brc1c(CSc2nc3ccccc3s2)nc2ncccn12` it is 3.29 µM (active).
Take `CCn1c(SCC(=O)O)nnc1-c1ccccc1OC`: the Potency was 3.29 µM (active).
The figure for `Cc1nn(Cc2c(F)c(F)c(F)c(F)c2F)c(C)c1NC(=O)c1cccc(COc2ccc(Cl)cc2)c1` is 7.36 µM (active); for `Cc1sc(NC(=O)c2ccccc2)c(C#N)c1-c1ccccc1` it is 0.826 µM (active); for `Cn1cccc1CC(=O)N/N=C/c1ccc(C(C)(C)C)cc1` it is 10.4 µM (active).
Take `Clc1ccc(N/N=C/c2ccncc2)cc1Cl`: the Potency was 8.26 µM (active).
Next, `COc1cccc(C(=O)Nc2nnc(-c3ccccc3)s2)c1`: 0.826 µM (active); `Cc1nc2ccc(NC(=O)c3ccc(Br)o3)cc2s1`: 2.93 µM (active).
`COc1cc(C(C)=O)ccc1Oc1ncnc2c1cnn2-c1ccc(F)cc1`: the Potency is 4.14 µM (active).
Take `Cc1ccc(OCC(=O)Nc2cccc(C(=O)OCc3cc(=O)n4nc(C)sc4n3)c2)cc1`: the Potency was 0.736 µM (active).
Regarding `CCOC(=O)c1oc2ccc(/C=N/O)c(Cl)c2c1C`, the Potency is 8.26 µM (active).
Take `Cc1ccc(Nc2ncnc3sc(C)c(C)c23)cc1`: the Potency was 14.7 µM (active).
Next, `CCCc1cc(C(=O)Nc2cc(Cl)ccc2O)no1`: 2.07 µM (active); `CNc1nn(-c2cccc(Cl)c2)nc1N`: 4.47 µM (active); `Brc1c(CSc2nc3ccccc3o2)nc2ncccn12`: 7.36 µM (active).
For the molecule `COc1ccc(/C(C)=N/Nc2nncc3ccccc23)cc1`, the Potency was 0.826 µM (active).
Next, `O=C(Nc1ccc(-c2nc3cc(Cl)ccc3o2)cc1)C1CCCO1` (stereo unspecified): 0.656 µM (active); `COc1cc2sc(NC(=O)c3ccco3)nc2cc1Cl`: 0.585 µM (active).
Next, `COc1ccc(CNc2nc3ccccc3n2C)c(O)c1`: 1.17 µM (active).
The figure for `CCC(N=c1cc(-c2ccc(OC)cc2)oc2ccc(C)cc12)C(=O)O` (stereo unspecified) is 0.293 µM (active); for `O=C(Nc1ccc(Cl)cc1)OCc1ccccn1` it is 5.85 µM (active).
In the case of `COc1ccc(CN=C(C)c2c(C(F)(F)F)[nH]n(-c3nc4ccccc4s3)c2=O)cc1`, the Potency was 7.36 µM (active).
The figure for `Cc1nc(-c2nc(-c3c(C(=O)NN)noc3C)cs2)cs1` is 4.14 µM (active); for `O=C(NC(=S)Nc1ccc2c(c1)C(=O)c1ccccc1C2=O)c1ccc(F)cc1` it is 2.93 µM (active).
Take `Cc1cc(=O)oc2cc(NC(=O)c3ccccc3OC(F)F)ccc12`: the Potency is 8.26 µM (active).
The figure for `Nc1c(Cl)cc2c(c1Oc1ccccc1)C(=O)c1ccccc1C2=O` is 4.14 µM (active).
Regarding `Cn1c(CSc2nc3ccccc3s2)nc2ccccc21`, the Potency was 4.14 µM (active).
With `Nc1nc2ccc(NC(=O)c3ccco3)cc2s1`, the Potency is 7.36 µM (active).
The figure for `CC(C)c1cc(C(N)=O)c(NC(=O)c2cccc(COc3ccc(Cl)cc3)c2)s1` is 0.585 µM (active).
Next, `O=C1/C(=C/c2ccccc2)CCCc2ccccc21`: 7.36 µM (active); `COc1cc(Cl)c(C)cc1NC(=O)c1cccc(OC)c1OC`: 5.21 µM (active).
The figure for `CCOC(=O)NC(=O)CSc1nc(-c2ccc(C)c(C)c2)cn1-c1ccccc1` is 6.56 µM (active); for `COc1cc(SC)ccc1C(=O)NCCOc1ccccc1Cl` it is 2.93 µM (active).
On to `CC(C)c1ccc(NC(=O)COc2ccc(F)cc2C(=O)c2cnn(-c3ccccc3)c2)cc1`, for which the Potency was 2.93 µM (active).
Next, `O=C(O)c1cccc(NC(=S)N/N=C/c2ccccc2OCc2ccc(Br)cc2)c1`: 11.7 µM (active).
Next, `CNc1ccccc(-c2ccc3cc4c(cc3n2)OCO4)c1=O`: 2.61 µM (active).
Consider `CCOc1ncccc1C(=O)OCC(=O)c1cc(C)n(Cc2ccco2)c1C`, for which the Potency is 2.07 µM (active).
Next, `CC(C)(C)c1ccc(/C=N/NC(=O)C2CCCC2)cc1`: 16.5 µM (active); `CCC(C)(C)c1ccc2c(c1)C(=O)c1ccccc1C2=O`: 1.65 µM (active); `O=C1NC(=S)N/C1=C/c1cccc2ccccc12`: 14.7 µM (active).
The figure for `C/C(=N\Nc1nncc2ccccc12)c1cccc(OC(F)F)c1` is 0.414 µM (active); for `O=C(Nc1ccccc1F)c1ccc(Cn2cc(Cl)cn2)cc1` it is 10.4 µM (active); for `CSc1nc2ccc(NC(=O)c3ccco3)cc2s1` it is 1.47 µM (active).
The figure for `Cc1ccccc1-c1nnc(-c2cccs2)o1` is 6.56 µM (active).
In the case of `O=C1N/C(=C\c2nc3ccccc3s2)c2ccccc21`, the Potency is 0.0736 µM (active).
The figure for `CCN(C(=O)c1cc2c(=O)n3ccccc3nc2n1C)C1CCCCC1` is 11.7 µM (active); for `CCOC(=O)c1cccc(COC(=O)c2cccc(-c3nnc(-c4ccccc4)o3)c2)c1` it is 5.85 µM (active).
